# Assay results published in PubChem BioAssay.
# Results with a measured potency or affinity are listed apart. Values without a mark were called inactive.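 How the source made its calls: active means signal drop whose fitted half-maximal concentration is at most twice the top valid dose, in every test run; inconclusive means mixed calls across runs, poor fit, or flat 30 to 70% inhibition; inactive means wrong direction, flat within 30%, or potency beyond limit.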
# Assay: cytotoxicity in PAX8-dependent RMG-1 cells, dose response, cell-based, cherry-pick (AID 687029);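 further: cells exposed to compound for 96 hours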
# Details: RMG-1 viability, CellTiterGlo ATP luminescence, 96 h; series mostly up to 35 µM; activity change, negative = inhibition: at the top concentration
row,SMILES,"activity change, negative = inhibition"
1,O=C(Nc1cccc(C(=O)O)c1)Nc1ccc2c(c1)OCO2,13.6%
2,COc1ccc(NC(=O)Nc2ccc3c(c2)C(=O)N([C@H](C)CO)C[C@H](C)[C@H](CN(C)Cc2ccc(C(F)(F)F)cc2)OCCCC[C@H](C)O3)cc1,18.7%
3,Cc1ccc2nc(-c3ccc(Br)cc3)cn2c1,13.7%
4,C[C@@H]1CCCCO[C@H](CN(C)Cc2ccc(Cl)c(Cl)c2)[C@@H](C)CN([C@@H](C)CO)C(=O)c2cc(NS(=O)(=O)c3ccccc3)ccc2O1,35.4%
5,C[C@@H]1CN([C@@H](C)CO)C(=O)Cc2cc(NC(=O)Cc3ccccc3)ccc2O[C@H]1CN(C)Cc1ccc(-c2ccccc2)cc1,20.9%
6,Cn1cnc(S(=O)(=O)N2C[C@@H]3N[C@H](C2)C3c2ccc(-c3ccccc3F)cc2)c1 (stereo partly specified),13.8%
7,COc1ccc(NC(=O)N2CCCCN3[C@H](C2)[C@@H](c2ccc(C#Cc4ccccc4)cc2)[C@@H]3CO)cc1,23.5%
8,COc1ccc(S(=O)(=O)N(C)C[C@@H]2Oc3ccc(NC(=O)Nc4ccc(C(F)(F)F)cc4)cc3CC(=O)N([C@H](C)CO)C[C@@H]2C)cc1,18.9% [at 30 µM]
9,Nc1ccc(-c2nc3ccc(C(=O)O)cc3s2)cc1,14%
10,Cn1nnnc1Sc1ncnc2scc(-c3cccc(Br)c3)c12,10.6%
11,O=C(C1CC1)N1C[C@@H]2N[C@H](C1)C2c1ccc(-c2cccc(F)c2)cc1 (stereo partly specified),11.3%
